Data on 68 molecules can be found in ChEMBL document CHEMBL3988442, “University of Dundee, Small-Polar-MMV Screening Library” (2021).

Hit rate of the full screen: of about 38,000 compounds, about 1,200 (3.2%) showed an effect of 50% or more. The median lay at about -58%. The sample holds strong results, similar compounds and a random draw of the others, so the mix is not that of the screen.

This experiment relates to Plasmodium falciparum. As to the kind of experiment: Calibr Malaria Delayed Death Assay SOP. The experiment is classed as functional, organism-based. Also noted: scale not given: in the data most compounds retested in dose-response had high values. The following applies: concentration 4.99e-06 (unit not given; other assays of the set use mol/L).
Consider `O=C(Nc1ccccn1)C1CCN(Cc2cccc3c2OCCO3)CC1`, for which the “Percent Effect” value is listed as -6.102%.

In the case of `Cc1cccc(CS(=O)(=O)NCC(O)Cc2ccccc2)c1` (stereo not drawn), the “Percent Effect” value is recorded as -12.6%.

For the molecule `CSc1ccc(-c2nc(CN3CCC(C(N)=O)CC3)c(C)o2)cc1`, the “Percent Effect” value was -89.92%.

Turning to `Fc1ccc(CNCCn2cccn2)c(Cl)c1`, the “Percent Effect” value was found to be -121.7%.

As for `CN1CCN(C[C@@H]2CN(C(=O)NCC3CCCCC3)C[C@@H]2CO)CC1`, the “Percent Effect” value was -32.18%.

Turning to `Cc1nccn1Cc1nnc(C2CCCN(c3ncccc3F)C2)n1C` (stereo not drawn), the “Percent Effect” value is recorded as -123.3%.

In the case of `O=C(O)C(F)(F)F.O=S(=O)(C1CC1)N1CCO[C@H]2[C@@H](Oc3cccnc3)CC[C@@H]21`, the “Percent Effect” value was -17.81%.

`O=C1CCCN1Cc1ncn2c1CN(C(=O)C1CC=CC1)CCC2`: the “Percent Effect” value is -7.909%.

Regarding `CC(C)c1nn(C)c(N(C)C)c1CNC1CCc2cc(F)ccc21.Cl` (stereo not drawn), the “Percent Effect” value was -3.129%.

Take `COc1ccc(C(C)NCc2c[nH]nc2C)cc1Br.Cl` (stereo not drawn): the “Percent Effect” value is 17.2%.

With `CC(c1ccc(F)cc1F)N1CCN(Cc2nccn2C)CC1` (stereo not drawn), the “Percent Effect” value was -23.71%.

In the case of `CN(Cc1noc(C2CC2)n1)CC1CCN(CCO)CC1`, the “Percent Effect” value was -111.1%.

As for `Cc1cc(C)cc(C(=O)NCCS(=O)(=O)N2CCSCC2)c1`, the “Percent Effect” value is -110.6%.

In the case of `CCOC(=O)C1(Cc2ccccc2)CCCN(Cc2nccn2CC)C1` (stereo not drawn), the “Percent Effect” value was 71.35%.

With `CC(C)(C)OC(=O)N1CCN(C(=O)c2cnn3c2OCCC3)CC1`, the “Percent Effect” value is -73.8%.

Regarding `Cc1ccc(CNCC2CCCN2c2cccnn2)s1` (stereo not drawn), the “Percent Effect” value is on record as 44%.

Consider `CCn1ncnc1CN1CCc2[nH]cnc2C1c1ccccn1` (stereo not drawn), for which the “Percent Effect” value was -50.88%.

`CN1CC[C@H](N(Cc2ccccc2)Cc2ccccc2)C[C@H](O)C1`: the “Percent Effect” value was 71.85%.

For `Cn1cccc1C(O)CNC(=O)COc1ccc(Cl)cc1Cl` (stereo not drawn), the “Percent Effect” value is listed as -33.74%.

Regarding `Fc1cc(Cl)cnc1N1CCCC(c2nccn2CC2CC2)C1` (stereo not drawn), the “Percent Effect” value is recorded as 3.7%.

Turning to `CC(C)c1ccc(NS(=O)(=O)CC2=NC(=O)n3cccc3C2=O)cc1`, the “Percent Effect” value was -194.3%.

For `Cc1cc(C(O)CCNS(=O)(=O)c2ccc(Cl)s2)c(C)o1` (stereo not drawn), the “Percent Effect” value was -41.19%.

Regarding `CCN1CCC(Cn2ccc3c(OC)c(OC)ccc3c2=O)C1` (stereo not drawn), the “Percent Effect” value was 20.65%.

Turning to `CNS(=O)(=O)c1cccc(C(C)NCc2ccccc2OC)c1` (stereo not drawn), the “Percent Effect” value is 86.21%.

With `Cc1ccc(CNCCC(O)(c2nccn2C)C(F)(F)F)o1` (stereo not drawn), the “Percent Effect” value is 72.37%.

As for `CCc1cccc(N2CCC(NC(=O)c3ccoc3C)CC2)c1`, the “Percent Effect” value is -20.41%.

As to `c1ccc(-c2cc(CN3C[C@@H]4CC[C@H](C3)N(CC3CC3)C4)on2)cc1`, the “Percent Effect” value is given as 16.35%.

As to `c1cnn(CC2CN(Cc3nnc(C4CC4)o3)CCO2)c1` (stereo not drawn), the “Percent Effect” value was -40.41%.

Take `Cc1ccccc1C(=O)N1CCCn2cnc(CN3CCCC3=O)c2C1`: the “Percent Effect” value is on record as -111.5%.

As to `Cc1cc(CN2CCC(CNS(=O)(=O)c3c(C)noc3C)CC2)c(C)o1`, the “Percent Effect” value was 26.64%.

Regarding `CCn1cc(CN2CCCN(C3Cc4ccccc4C3)CC2)cn1`, the “Percent Effect” value is 8.565%.

Take `CNc1cc(C)nc(N2C[C@@H](C(=O)O)[C@H](C3CC3)C2)n1`: the “Percent Effect” value was -82.68%.

In the case of `Cc1nc(-n2cnnc2)ccc1-c1cccc2c1CCNC2`, the “Percent Effect” value was determined as 68.26%.

As to `Cc1ccoc1-c1nnc(CN2CCn3c(nnc3C(C)C)C2)o1`, the “Percent Effect” value is on record as -39.14%.

Take `CCSc1ccccc1C(=O)NCCN1CCC(c2cccs2)CC1`: the “Percent Effect” value is given as 28.22%.

Regarding `Cn1cnc2nc3n(c2c1=O)CCC3`, the “Percent Effect” value is -114.6%.

In the case of `Cc1cc(CN2CCN(Cc3ccc(C#N)cc3F)CC2)no1`, the “Percent Effect” value was -21.87%.

On to `CCC(=O)N1CCC2(CC1)C(=O)N(C)CCN2Cc1csc(C)n1.O=C(O)C(F)(F)F`, for which the “Percent Effect” value was -46.93%.

With `Cn1c(CN2CCCCCC2)cc(=O)c(O)c1CN1CCCC1`, the “Percent Effect” value is recorded as 59.19%.

Take `COc1ncccc1CN1C[C@@H]2OCCN(CCN(C)C)[C@@H]2C1.O=C(O)C(F)(F)F.O=C(O)C(F)(F)F.O=C(O)C(F)(F)F`: the “Percent Effect” value is reported as -6.564%.

Turning to `Clc1ccc(C(CNCc2ccncc2)n2cccn2)cc1` (stereo not drawn), the “Percent Effect” value is on record as -53.83%.

In the case of `CN(Cc1noc2c1CCCC2)C(=O)Nc1cncc(F)c1`, the “Percent Effect” value stood at -40.24%.

Take `CO[C@@H]1CC[C@H]2[C@H]1OCCN2C(=O)C1CCOCC1`: the “Percent Effect” value is -57.64%.

As to `Clc1snnc1CN(Cc1cccs1)C1CC1`, the “Percent Effect” value is given as -103.1%.

For the molecule `COc1ccccc1C1(CNc2cn[nH]c(=O)c2Cl)CCOCC1`, the “Percent Effect” value came out at -35.38%.

In the case of `Cc1cccc(COC2COC3(CCN(Cc4ccoc4)CC3)C2)n1` (stereo not drawn), the “Percent Effect” value was -18.84%.

For the molecule `CC(C#N)CSc1ccccc1NCC(=O)NC1CCCCC1` (stereo not drawn), the “Percent Effect” value is -62.9%.

As to `Fc1cccc(N2CCCC3(CN(Cc4nccs4)CCO3)C2)c1.O=C(O)C(F)(F)F.O=C(O)C(F)(F)F` (stereo not drawn), the “Percent Effect” value is given as -4.725%.

`Cc1cc(C)n(-c2cncc(NCCNS(C)(=O)=O)n2)n1`: the “Percent Effect” value is reported as -82.28%.

For the molecule `COc1cccc(-c2n[nH]cc2CNC2CCN(C3CC3)CC2)c1.Cl`, the “Percent Effect” value is listed as 18.36%.

Regarding `N#Cc1c(SCCN2CCOCC2)sc2c(O)cc(O)nc12`, the “Percent Effect” value is reported as 20.53%.

Turning to `Cc1ccc(-n2ncc3c2CCCC3N)cc1C` (stereo not drawn), the “Percent Effect” value is 5.746%.

For the molecule `Cc1ccc([C@H]2CN(C(=O)C3CCC3)C[C@@H]2N)o1`, the “Percent Effect” value is reported as -3.638%.

Consider `COc1ccccc1C1(CNc2ccc(C(=O)N(C)C)cn2)CC1`, for which the “Percent Effect” value turned out to be -78.51%.

Take `Fc1cccc(CN2CCN(Cc3cscn3)CC2)c1`: the “Percent Effect” value was -54.95%.

On to `Cl.N#Cc1ccc(CNCC2(c3ccccc3)CCOCC2)cc1`, for which the “Percent Effect” value was 82.55%.

Regarding `CC[C@]12CN3C[C@](CC)(CN(C1)C3c1[nH]c(=O)[nH]c(=O)c1C)C2=O` (stereo partly drawn), the “Percent Effect” value is reported as -91.51%.

For the molecule `COc1nccc(N2CC[C@H](N3CCOCC3)[C@H](CCCO)C2)c1C#N`, the “Percent Effect” value was -24.24%.

Take `COc1ccc(C(NCc2cccc(C#N)c2)C(C)C)cc1` (stereo not drawn): the “Percent Effect” value is -12.81%.

On to `COc1cccc(CN(C)C(=O)CN2CC(n3nc(C)cc3C)C2)c1`, for which the “Percent Effect” value was 62.45%.

Consider `Cc1c(CN2CC[C@@H](N3CCC(O)CC3)[C@H](O)C2)[nH]c2ccc(Cl)cc12`, for which the “Percent Effect” value is 53.46%.

In the case of `O=C(c1c[nH]c2ncccc12)N(Cc1ccco1)C1CCCC1`, the “Percent Effect” value was determined as 86.68%.

As to `Cc1ccc(S(=O)(=O)Cc2nnc(C)n2C)cc1`, the “Percent Effect” value is on record as -134.3%.

For `COC(=O)NCC(=O)NCC(C)(C)c1cccc(C(F)(F)F)c1`, the “Percent Effect” value is recorded as 46.67%.

Regarding `Cc1ccc(-c2cnc3n2CCN(C)C32CCN(CC3CC3)CC2)cc1.O=C(O)C(F)(F)F.O=C(O)C(F)(F)F.O=C(O)C(F)(F)F`, the “Percent Effect” value is 38.95%.

With `CC(=O)N1CCC(NCc2cccnc2N(C)Cc2ccccc2)CC1`, the “Percent Effect” value is -58.67%.

`Cc1nc(CNC(=O)NC2CCCN(c3ncccn3)C2)cs1` (stereo not drawn): the “Percent Effect” value is reported as -24.32%.

Regarding `Cc1ccc(CN2CCCC3(CCN(Cc4ccoc4)CC3)C2)cc1.O=C(O)C(F)(F)F.O=C(O)C(F)(F)F`, the “Percent Effect” value is on record as 79.2%.
